The nature of assay [1]: qHTS assay to identify small molecule antagonists of the thyroid receptor (TR) signaling pathway - cell viability counter screen (AID 743064). Further: nearly all actives have a fitted effect of over 50% in size. The gist of the method: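 GH3.TRE-Luc rat pituitary cells dosed after 4 hr plating, co-stimulated with T3 at 1 nM final, incubated 23.5 h at 37 C. Viability measured in the same wells by CellTiter-Fluor fluorescence after 30 min further at 37 C.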
In general terms: Quantitative high-throughput screening tests each substance at several concentrations.

Assay [2] can be described thus: qHTS assay to identify small molecule antagonists of the thyroid receptor (TR) signaling pathway (AID 743065). Further: series mostly up to about 70 µM; nearly all actives have a fitted effect of over 55% in size. A digest of the protocol: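 GH3.TRE-Luc rat pituitary cells (two TREs driving luciferase) were dosed with compound, then stimulated with 1 nM T3 (final) for 23.5 h at 37 C. ONE-Glo luminescence was the read-out, with CellTiter-Fluor fluorescence as the cytotoxicity counter-screen.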

For assay [3], the system named is thyroid hormone receptor (rat, GH3 cells). In words: qHTS assay to identify small molecule agonists of the thyroid receptor (TR) signaling pathway (AID 743066; calls by dose curve).
Assay [4] addresses Estrogen receptor (Homo sapiens) (UniProt P03372). Nature of the assay: qHTS assay to identify small molecule antagonists of the estrogen receptor alpha (ER-alpha) signaling pathway (AID 743069; active means well fitted curve in the direction sought with a large enough effect in the signal ratio in the repeat runs, not every such curve was filed as active; the % refers to the signal ratio). A digest of the protocol: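 Beta-lactamase FRET fluorescence is read after 2 hr at room temperature with LiveBLAzer B/G substrate. Before that, ER-alpha-bla HEK293 cells sit 4 hr after plating, then receive compound plus 17beta-estradiol and incubate 18 hr at 37C.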

The nature of assay [5]: qHTS assay to identify small molecule antagonists of the estrogen receptor alpha (ER-alpha) signaling pathway - cell viability counter screen (AID 743074; calls by dose curve;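 further: HEK293 cells carrying ER-alpha-UAS-bla reporter stimulated with 17beta-estradiol; nearly all actives have a fitted effect of over 45% in size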).
The target of assay [6] is Estrogen receptor (Homo sapiens) (UniProt P03372). Nature of the assay: qHTS assay to identify small molecule agonists of the estrogen receptor alpha (ER-alpha) signaling pathway (AID 743075; calls by dose curve;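 further: HEK293 GripTite cells with ER-alpha and UAS-driven beta-lactamase reporter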).
Estrogen receptor (Homo sapiens), sequence (P03372 whole entry, looked up): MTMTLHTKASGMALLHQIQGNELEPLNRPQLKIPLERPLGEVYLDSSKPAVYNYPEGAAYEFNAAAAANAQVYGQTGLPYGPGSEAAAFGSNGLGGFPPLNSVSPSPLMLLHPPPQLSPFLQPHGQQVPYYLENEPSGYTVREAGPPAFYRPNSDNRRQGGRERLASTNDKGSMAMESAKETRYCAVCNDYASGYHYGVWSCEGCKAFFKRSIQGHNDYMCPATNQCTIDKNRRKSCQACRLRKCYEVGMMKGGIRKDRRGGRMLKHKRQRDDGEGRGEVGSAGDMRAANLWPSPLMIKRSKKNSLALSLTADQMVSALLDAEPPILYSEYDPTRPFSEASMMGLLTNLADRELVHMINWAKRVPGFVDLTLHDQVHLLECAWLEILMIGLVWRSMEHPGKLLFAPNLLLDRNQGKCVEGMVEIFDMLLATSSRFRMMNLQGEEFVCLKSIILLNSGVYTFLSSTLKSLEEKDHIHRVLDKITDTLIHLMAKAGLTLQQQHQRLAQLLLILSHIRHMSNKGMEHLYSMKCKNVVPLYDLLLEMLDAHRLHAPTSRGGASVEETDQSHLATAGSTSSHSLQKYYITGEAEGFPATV
Assay [7] shares this target. In words: qHTS assay to identify small molecule agonists of the estrogen receptor alpha (ER-alpha) signaling pathway using the BG1 cell line (AID 743079). Further: nearly all actives have a fitted effect of over 20% in size.
A short description of assay [8]: qHTS assay to identify small molecule antagonists of the estrogen receptor alpha (ER-alpha) signaling pathway using the BG1 cell line (AID 743080; calls by dose curve;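 further: BG1 cells stimulated with 17beta-estradiol alongside compound; series mostly up to about 70 µM; nearly all actives have a fitted effect of over 25% in size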). A digest of the protocol: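 Luminescence from a 4×ERE-luciferase reporter in BG1-Luc-4E2 cells served as read-out. Cells, pre-cultured 5 days in stripped-serum phenol-red-free medium, were exposed to compound with 17beta-estradiol co-stimulation for 21.5 h at 37 C.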

The nature of assay [9]: qHTS assay to identify small molecule antagonists of the estrogen receptor alpha (ER-alpha) signaling pathway using the BG1 cell line - cell viability counter screen (AID 743081).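 Further: compound given together with 17beta-estradiol as the ER stimulus; series mostly up to about 70 µM; nearly all actives have a fitted effect of over 45% in size.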
The target of the next assay is Aromatase (Homo sapiens) (UniProt P11511). Nature of the assay: qHTS assay to identify aromatase inhibitors (AID 743083). Further: nearly all actives have a fitted effect of over 55% in size. Further: potency means the concentration at half of the fitted maximal effect.
Aromatase (Homo sapiens), sequence (P11511 whole entry, looked up): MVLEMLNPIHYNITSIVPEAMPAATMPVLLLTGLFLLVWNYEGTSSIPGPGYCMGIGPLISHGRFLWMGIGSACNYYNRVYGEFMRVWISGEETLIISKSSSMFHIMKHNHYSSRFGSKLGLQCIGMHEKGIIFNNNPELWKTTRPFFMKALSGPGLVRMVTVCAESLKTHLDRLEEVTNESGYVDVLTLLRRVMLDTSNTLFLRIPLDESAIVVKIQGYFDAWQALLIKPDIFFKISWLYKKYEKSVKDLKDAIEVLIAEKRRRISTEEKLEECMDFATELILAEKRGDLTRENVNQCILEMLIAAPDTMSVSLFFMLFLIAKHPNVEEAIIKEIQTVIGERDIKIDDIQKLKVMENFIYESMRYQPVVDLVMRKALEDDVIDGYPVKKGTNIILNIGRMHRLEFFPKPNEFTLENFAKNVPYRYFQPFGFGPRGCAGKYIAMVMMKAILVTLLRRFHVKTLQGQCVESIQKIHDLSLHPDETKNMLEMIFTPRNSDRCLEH
Assay [10] in a line: qHTS assay to identify aromatase inhibitors - cell viability counter screen (AID 743084).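 Further: cells stimulated with testosterone during compound exposure; nearly all actives have a fitted effect of over 55% in size.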
Assay [11] deals with Aryl hydrocarbon receptor (Homo sapiens) (UniProt P35869). In words: qHTS assay to identify small molecule that activate the aryl hydrocarbon receptor (AhR) signaling pathway (AID 743085). Further: nearly all actives have a fitted effect of over 15% in size. Further: potency means the concentration at half of the fitted maximal effect.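 On activation: HG2L7.5c1 human HepG2 liver cells with stably integrated DRE-driven firefly reporter; series mostly up to about 70 µM.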 A digest of the protocol:
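HepG2 cells stably carrying a 20-DRE firefly luciferase reporter (HG2L7.5c1) treated with compound for 24 hr at 37C. Luciferase read by ONE-Glo luminescence, with CellTiter-Fluor viability read first.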

Assay [12] can be described thus: qHTS assay to identify small molecule that activate the aryl hydrocarbon receptor (AhR) signaling pathway - cell viability counter screen (AID 743086).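 Further: HepG2 liver cells carrying the AhR DRE luciferase reporter; series mostly up to about 70 µM; nearly all actives have a fitted effect of over 45% in size.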 The gist of the method:
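HepG2-AhR-luc (HG2L7.5c1) cells, 4000/well, treated 24 h at 37 C with compound; viability measured as CellTiter-Fluor fluorescence after 30 min in the same wells as the luciferase read.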

The nature of assay [13]: qHTS assay to identify small molecule antagonists of the peroxisome proliferator-activated receptor gamma (PPARg) signaling pathway - cell viability counter screen (AID 743194). Further: nearly all actives have a fitted effect of over 55% in size. A digest of the protocol: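 Cytotoxicity counter screen in PPARg-bla HEK293H cells, same wells as reporter assay. Compounds plus 50 nM rosiglitazone (final) for 17 h at 37 C, then viability read by CellTiter-Glo luminescence.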

The nature of assay [14]: qHTS assay for small molecule agonists of the antioxidant response element (ARE) signaling pathway (AID 743202; active means well fitted activation curve with a large enough effect in the signal ratio in the repeat runs, not every such curve was filed as active; the % refers to the signal ratio; further: potency means the concentration at half of the fitted maximal effect). A digest of the protocol:
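HepG2 ARE-bla reporter line, 2,000 cells/well; 5 h preincubation 37 C/5% CO2; compound (DMSO) 16 h 37 C; B/G FRET substrate 2 h RT; fluorescence intensity.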

Assay [15] is described as follows: qHTS assay for small molecule agonists of the antioxidant response element (ARE) signaling pathway - cell viability counter screen (AID 743203; calls by dose curve; further: nearly all actives have a fitted effect of over 55% in size). The gist of the method:
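Luminescence read-out (CellTiter-Glo, 30 min at room temperature) measured cell viability in the same wells as the ARE beta-lactamase reporter. HepG2 ARE-bla cells were treated with compounds for 16 hrs at 37C/5% CO2.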

The nature of assay [16]: qHTS assay for small molecule activators of the heat shock response signaling pathway - cell viability counter screen (AID 743209). Further: nearly all actives have a fitted effect of over 50% in size. The gist of the method: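 HSE-bla HeLa; 1500 cells/well; overnight 37 C, 5% CO2; compound 5 h 37 C; LiveBLAzer B/G substrate 2.5 h RT; CellTiter-Glo 30 min RT; luminescence.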
Assay [17] in a line: qHTS assay for small molecule activators of the heat shock response signaling pathway (AID 743210; active means well fitted activation curve with a large enough effect in the signal ratio in the repeat runs, with a control signal flat, not every such curve was filed as active; the % refers to the signal ratio; further: potency means the concentration at half of the fitted maximal effect;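 on activation: HeLa cells with beta-lactamase reporter driven by heat shock elements; series mostly up to about 63 µM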). The gist of the method:
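Beta-lactamase reporter read-out: FRET substrate fluorescence after 2.5 h at RT, following 5 h compound treatment at 37 C of HeLa cells carrying HSE-driven bla reporter; quantitative HTS format.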

The target in assay [18] is Peroxisome proliferator-activated receptor gamma (Homo sapiens) (UniProt P37231). In words: qHTS assay to identify small molecule agonists of the peroxisome proliferator-activated receptor gamma (PPARg) signaling pathway (AID 743094; active means well fitted activation curve with a large enough effect in the signal ratio in the repeat runs, not every such curve was filed as active; the % refers to the signal ratio). The gist of the method: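 HEK293H PPARg-bla cells, 5 h settle at 37C/5% CO2; compound (DMSO) 17 h, 37C; B/G FRET substrate 1 h RT; fluorescence intensity read-out. qHTS format.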
Peroxisome proliferator-activated receptor gamma (Homo sapiens), sequence (P37231 whole entry, looked up): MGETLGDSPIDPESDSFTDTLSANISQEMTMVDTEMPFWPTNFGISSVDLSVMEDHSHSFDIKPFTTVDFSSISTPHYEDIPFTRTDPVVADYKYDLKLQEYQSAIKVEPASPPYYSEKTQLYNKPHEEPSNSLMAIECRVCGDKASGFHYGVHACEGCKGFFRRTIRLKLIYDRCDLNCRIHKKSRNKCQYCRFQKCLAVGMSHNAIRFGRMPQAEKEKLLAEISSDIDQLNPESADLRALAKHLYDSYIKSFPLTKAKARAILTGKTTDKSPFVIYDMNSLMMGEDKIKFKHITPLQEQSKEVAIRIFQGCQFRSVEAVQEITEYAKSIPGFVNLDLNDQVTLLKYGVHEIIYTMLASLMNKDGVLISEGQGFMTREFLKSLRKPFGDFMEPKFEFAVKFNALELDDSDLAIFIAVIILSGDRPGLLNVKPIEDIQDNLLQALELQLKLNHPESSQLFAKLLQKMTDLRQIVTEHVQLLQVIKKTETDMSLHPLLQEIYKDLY

Assay [19] has the same target. Nature of the assay: qHTS assay to identify small molecule antagonists of the peroxisome proliferator-activated receptor gamma (PPARg) signaling pathway (AID 743191; calls by dose curve; further: series mostly up to about 63 µM; nearly all actives have a fitted effect of over 30% in size). A digest of the protocol: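 GeneBLAzer PPARg UAS-bla HEK293H cells, 5 h post-plating, exposed to compounds 17 h at 37C. LiveBLAzer B/G FRET substrate added for 1 h at room temperature; beta-lactamase reporter read by fluorescence intensity.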

In PubChem BioAssay (Tox21) one finds Potency and outcome data, which are given here for eight molecules.

Several values for one entry are separate records, joined by “and”; a condition that tells them apart may be missing. Identical values can stand only once. Inconclusive results are not listed. A structure can be active in one record and inactive in another. Activity calls are given as the source filed them. Unless noted, the call rests on the fitted dose curve; in most records, active means well fitted curve in the direction sought with a large enough effect in the repeat runs; inconclusive means weak or mixed curves; inactive means no such curve, though single readings can be large; an effect the other way counts as inactive or inconclusive.

Aryl hydrocarbon receptor (Homo sapiens), sequence (P35869 whole entry, looked up): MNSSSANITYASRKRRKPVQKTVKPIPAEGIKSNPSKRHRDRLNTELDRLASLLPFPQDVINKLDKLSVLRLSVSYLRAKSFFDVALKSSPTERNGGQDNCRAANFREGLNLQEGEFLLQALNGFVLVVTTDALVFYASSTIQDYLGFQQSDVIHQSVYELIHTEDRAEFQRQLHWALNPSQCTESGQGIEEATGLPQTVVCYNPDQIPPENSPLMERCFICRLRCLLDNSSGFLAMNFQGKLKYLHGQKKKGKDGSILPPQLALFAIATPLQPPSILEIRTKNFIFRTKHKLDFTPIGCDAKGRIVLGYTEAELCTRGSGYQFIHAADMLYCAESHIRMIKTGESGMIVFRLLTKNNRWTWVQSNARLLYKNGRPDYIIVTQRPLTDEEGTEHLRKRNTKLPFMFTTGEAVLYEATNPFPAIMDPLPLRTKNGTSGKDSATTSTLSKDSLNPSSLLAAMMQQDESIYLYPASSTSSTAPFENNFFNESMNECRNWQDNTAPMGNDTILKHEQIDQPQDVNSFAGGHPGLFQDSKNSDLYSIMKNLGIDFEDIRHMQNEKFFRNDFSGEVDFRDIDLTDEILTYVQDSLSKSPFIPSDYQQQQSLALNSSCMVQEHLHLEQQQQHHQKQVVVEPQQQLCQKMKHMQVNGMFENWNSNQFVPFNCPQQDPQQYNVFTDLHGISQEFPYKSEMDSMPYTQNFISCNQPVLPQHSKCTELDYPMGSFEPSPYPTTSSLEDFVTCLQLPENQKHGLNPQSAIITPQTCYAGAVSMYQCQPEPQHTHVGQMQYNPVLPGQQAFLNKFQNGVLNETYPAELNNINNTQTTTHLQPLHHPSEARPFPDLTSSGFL

Consider `COc1cc(NS(=O)(=O)c2ccc(N)cc2)nc(C)n1`, for which the Potency result in assay [1], in assay [2], in assay [3], in [4], in assay [5] and in assay [6] was “inactive” each time. The Potency result (in assay [7]; in [8]; in assay [9]; with Aromatase (Homo sapiens); in [10]; in [11]) was “inactive” each time. The Potency entry in assay [12], in [13], in [14], in assay [15], in assay [16] and in assay [17] was “inactive” in each case.
With `CCCCCCCCCCCCCCN(C)C`, the Potency entry in [1], in [2], in assay [3], in [4], in assay [5] and in assay [6] was “inactive” each time. Further, the Potency result (in assay [7]; in [8]; in assay [9]; in the assay with Aromatase (Homo sapiens); in assay [10]; in assay [11]) was “inactive” in each case. Also, the Potency entry in assay [12], in assay [13], in assay [14], in [15], in [16] and in assay [17] was “inactive” each time.
`c1ccc(CCCc2ccncc2)cc1`: the Potency entry in assay [1], in [2], in [3], in [4], in assay [5] and in [6] was “inactive” throughout. Besides, the Potency result in [7], in assay [8], in assay [9], in assay [10], in assay [11] and in [12] was “inactive” throughout. Also, the Potency entry in assay [13], in assay [15] and in assay [16] was “inactive” each time. Besides, in the assay with Aromatase (Homo sapiens), the Potency was 30.6 µM (active). In [18], the result was inactive.
Turning to `Cc1cn([C@H]2C[C@H](F)[C@@H](CO)O2)c(=O)[nH]c1=O`, the Potency entry in assay [1], in [2], in assay [3], in assay [4], in assay [5] and in assay [6] was “inactive” in each case. For the same molecule, the Potency entry (in [7]; in [8]; in assay [9]; in the assay with Aromatase (Homo sapiens); in assay [10]; in [11]) was “inactive” each time. For the same molecule, the Potency entry in assay [12], in [19], in assay [13], in [15], in assay [16] and in assay [17] was “inactive” throughout.
With `O=C(Nc1ccc(C(=O)O)c(O)c1)c1ccccc1`, the Potency entry in [1], in [2], in assay [3], in assay [4], in assay [5] and in assay [6] was “inactive” in each case. For the same molecule, the Potency entry (in [7]; in [8]; in assay [9]; in the assay with Aromatase (Homo sapiens); in assay [10]; in assay [12]) was “inactive” throughout. Besides, the Potency result in assay [13], in assay [14], in assay [15] and in assay [16] was “inactive” in each case. The molecule was called inactive in [18].
With `COc1ccc2nc(S(=O)Cc3ncc(C)c(OC)c3C)[nH]c2c1` (centres undefined), the Potency entry in assay [1], in [2], in assay [3], in assay [4], in assay [5] and in assay [6] was “inactive” in each case. The Potency result (in [7]; in assay [8]; in [9]; with Aromatase (Homo sapiens); in assay [10]; in [12]) was “inactive” throughout. The Potency entry in assay [19], in assay [13], in assay [15] and in assay [16] was “inactive” each time. Also, the Potency in [11] was 48 µM (active); in assay [14] it was 17 µM (active) and 16.8 µM (active); in [17], 30.5 µM (active) and inactive. The molecule was classed as inactive in assay [18].
On to `O=C(O)CCS`, for which the Potency entry in [1], in assay [2], in assay [3], in assay [4], in assay [5] and in assay [6] was “inactive” each time. In addition, the Potency result (in [7]; in [8]; in assay [9]; with Aromatase (Homo sapiens); in assay [10]; in [11]) was “inactive” in each case. The Potency entry in assay [12], in [13], in assay [14], in [15] and in [17] was “inactive” each time. Further, the molecule was classed as inactive in assay [18].
`C=CC(=O)O`: the Potency result in [1], in [2], in assay [3], in [4], in assay [5] and in assay [6] was “inactive” in each case. Also, the Potency result (in [7]; in [8]; in assay [9]; with Aromatase (Homo sapiens); in [10]; in [11]) was “inactive” each time. For the same molecule, the Potency result in [12], in assay [19], in [13], in [15] and in [16] was “inactive” throughout. The result in assay [18] was inactive.
